Screens from PubChem.
CYP2C9 activ = activators of human CYP2C9; P11712; recombinant CYP2C9, luciferin-H conversion, luminescence; active compounds read high; factor 1 = untreated enzyme, 0 = blocked; activation factor at 5 µM; 96,000 tested, 1.4% active;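 active means activation factor of 2 or more for CYP2C9 at a 5 µM dose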
PostGolgi ctrl = yeast control strain growth, post-Golgi counter-screen | efflux-deficient yeast background strain, growth absorbance A615, 16 h | inhibition, % at 10 µM | 98,000 tested, 5% active | AID 738
CYP2C19 act = cytochrome P450 2C19 (human) activation; 96,000 tested, under 10 active; activation factor at 5 µM; recombinant CYP2C19, luciferin-H EGE luminescence; active compounds read high; 0 = fully inhibited enzyme, 1 = untreated enzyme; P33261;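 active means activation factor of at least 2 at 5 µM in the primary screen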
Target sequence (P33261 whole entry, looked up): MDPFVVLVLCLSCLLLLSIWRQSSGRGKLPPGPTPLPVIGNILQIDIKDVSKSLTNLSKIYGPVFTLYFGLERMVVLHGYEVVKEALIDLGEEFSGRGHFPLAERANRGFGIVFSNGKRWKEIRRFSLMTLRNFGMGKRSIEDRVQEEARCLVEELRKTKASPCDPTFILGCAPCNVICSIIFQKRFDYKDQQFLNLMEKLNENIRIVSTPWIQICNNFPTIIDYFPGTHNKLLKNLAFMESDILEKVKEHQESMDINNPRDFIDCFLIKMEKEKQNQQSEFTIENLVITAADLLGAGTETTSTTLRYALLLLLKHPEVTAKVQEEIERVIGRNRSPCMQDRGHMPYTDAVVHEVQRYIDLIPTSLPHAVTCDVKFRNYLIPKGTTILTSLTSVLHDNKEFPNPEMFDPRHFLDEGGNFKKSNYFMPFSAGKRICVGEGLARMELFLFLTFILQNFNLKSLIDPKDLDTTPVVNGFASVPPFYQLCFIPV
CYP2C19 inh = blocks human cytochrome P450 2C19; CYP2C19 Supersomes, luciferin-H EGE luminescence, 30 min; inhibition, % at 5 µM; AID 778; P33261; 96,000 tested, 21% active;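 active means CYP2C19 inhibition above a set limit at 5 µM in the primary screen, cut at about 50% in these data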
CYP2C9 inh = human CYP2C9 inhibition. P11712. CYP2C9 Supersomes, luciferin-H conversion, luminescence. inhibition, % at 5 µM. 96,000 tested, 20% active;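 active means blocking of liver enzyme CYP2C9 beyond about 50% at 5 µM, limit read from the data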
PostGolgi yeast = growth inhibition of a yeast mutant, post-Golgi transport screen. AID 739. 98,000 tested, 0.9% active. post-Golgi transport phenotypic cell assay. inhibition, % at 10 µM;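 further: yeast cells grown in 1536-well plates; yeast grown about 18 h at 30C before absorbance read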
A number is an active result; - = inactive. In the library only some 32% were active in any assay of this set; here they are far more common. Unless noted, no stated cut-off is given here; in the data, active means inhibition above about 30%; inactive means the rest.

SMILES	CYP2C9 activ	PostGolgi ctrl	CYP2C19 act	CYP2C19 inh	CYP2C9 inh	PostGolgi yeast
O=C(NCc1cccs1)Nc1cccs1	-	-	-	-	-	-
O=[N+]([O-])c1ccc(Cl)c(C2Nc3cccc4cccc(c34)N2)c1	-	-	-	-	-	-
CCCc1[nH]nc2c1C(/C(C)=C/c1ccccc1)C(C#N)=C(N)O2 (centres undefined)	-	-	-	-	-	-
Cn1c(=O)c2c(n(Cc3ccccc3)c1=O)NC(=O)C2CC(=O)NCc1cccc(Cl)c1 (centres undefined)	-	-	-	-	-	-
CCCCCCn1c(N2CCC(C)CC2)nc2c1c(=O)[nH]c(=O)n2C	-	34	-	-	-	-
CC12CN3CC(C)(CN(C1)C3c1cc(Br)ccc1O)C2=O (centres undefined)	-	-	-	52	-	-
CCC(C)C(NC(=O)OC(C)(C)C)C(=O)NC(C(=O)N1CCCC1C(N)=O)C(C)CC (centres undefined)	-	-	-	-	-	-
Cc1ccc(C2SCC(=O)N2Cc2cn3ccsc3n2)o1 (centres undefined)	-	-	-	-	-	-
COc1cccc(NC(=O)N2CCCC2C(=O)NC2CC2)c1 (centres undefined)	-	-	-	-	-	-
CC(C)CCn1c(SCC(N)=O)nc2c1c(=O)n(C)c(=O)n2C	-	-	-	-	-	-
COC(=O)c1cncc(O)c1	-	-	-	-	-	-
CC1CCN(C(=O)c2ccc3c(c2NCCO)C(=O)c2ccccc2C3=O)CC1	-	-	-	81	-	-
Cc1ccc(Cl)cc1N1CCN(Cc2cc3c(cc2O)CCC3)CC1	-	-	-	-	-	-
COc1ccc(C(=O)NC2CCN(C(=O)NC3CCCCC3)CC2)cc1	-	-	-	-	-	-
Cc1cc(C)c(-c2cc(NC(=O)CSc3nncn3C)n(-c3ccccc3)n2)cc1C	-	-	-	-	-	-
CCN(c1cccc(C)c1)S(=O)(=O)c1c(C)[nH]c(=O)[nH]c1=O	-	-	-	-	-	-
C=C(C)Cn1c(N(CCO)Cc2ccccc2)nc2c1c(=O)[nH]c(=O)n2C	-	-	-	-	-	-
COc1ccc(N2CCN(S(=O)(=O)c3ccc4c(c3)CCCC4)CC2)c([N+](=O)[O-])c1	-	-	-	-	-	-
CCOc1cc2c(C)cc(=O)oc2cc1Cl	-	-	-	-	-	-
COc1ccc(S(=O)(=O)N2CCCC2C(=O)Nc2nnc(-c3cccnc3)s2)cc1 (centres undefined)	-	-	-	99	-	-
N#Cc1c(Cl)cccc1-n1ccnc1	-	-	-	-	51.1	-
Cc1ccc(N2CCN(C(=O)c3ccccc3)CC2)c(C)c1	-	-	-	96.0	75.8	-
CCC1CCCCN1C(=O)CSc1nnc(CNC(=O)c2ccco2)o1 (centres undefined)	-	-	-	-	-	-
O=C1NC(c2cccs2)Nc2ccccc21 (centres undefined)	-	-	-	-	-	-
COCCN1CN(S(=O)(=O)c2ccc(Cl)cc2)c2nc3ccccc3nc21	-	-	-	94	51	-
SMILES	CYP2C9 activ	PostGolgi ctrl	CYP2C19 act	CYP2C19 inh	CYP2C9 inh	PostGolgi yeast
COc1cccc(C2=CC(c3cccc(OC)c3OC(F)F)n3nnnc3N2)c1 (centres undefined)	-	-	-	-	-	-
COc1cc(NS(=O)(=O)c2cccc3nsnc23)cc(OC)c1	-	-	-	93.2	-	-
Cc1cccc(CN2C(=O)N/C(=C/c3ccc(C)s3)C2=O)c1	-	-	-	-	-	-
O=C(Oc1cc(-c2ccccc2)no1)c1cccc(C(F)(F)F)c1	-	-	-	-	-	-
Cc1nc2ccccc2nc1CSc1nnc(N)s1	-	-	-	53.7	-	-
Cc1ccc2nc(Nc3nc(-c4ccccc4)cc(=O)[nH]3)nc(C)c2c1	-	-	-	-	55	-
C=CCOC(=O)CC(NC(=O)c1ccccc1)c1ccccc1 (centres undefined)	-	-	-	96	94	-
CCOC(=O)C1=C(C)Nc2ncnn2C1/C=C/c1ccccc1 (centres undefined)	-	-	-	57	63	-
Cc1[nH]nc2c1C(c1cn[nH]c1-c1ccc(F)cc1)C(C#N)=C(N)O2 (centres undefined)	-	-	-	-	-	-
COc1cccc(/C=N/NC(=O)c2csc(-n3nc(C)cc3C(F)(F)F)n2)c1	-	-	-	-	-	-
COCC(=O)Nc1ccc(S(=O)(=O)Nc2ncccn2)cc1	-	-	-	-	-	-
CN1C(=O)OC(C)(CCc2ccccc2)C1(C)O (centres undefined)	-	-	-	-	-	-
C=CCOc1ccc2cccc(/C=N/NC(=O)c3cc4cc([N+](=O)[O-])ccc4s3)c2c1	-	-	-	-	-	-
CN(Cc1nc2ccccc2n1C)S(=O)(=O)c1ccc(Cl)cc1	-	-	-	-	-	-
CCCOC(=O)c1ccc(OCC(O)CN2CCN(C(=O)c3ccccc3)CC2)cc1 (centres undefined)	-	-	-	-	64	-
O=C(CCCCCN1C(=O)c2ccccc2C1=O)NCc1ccco1	-	-	-	-	60	-
CCn1c(CSc2nnc(C)n2-c2ccccc2)nc2cc(S(=O)(=O)N(C)C)ccc21	-	-	-	-	66	-
CCO/C=C/C(=O)N(C)CCC#N	-	-	-	-	-	-
Cc1c(Cc2c(Cl)cccc2Cl)c(=O)ccn1C(C)c1ccccc1 (centres undefined)	-	-	-	90.1	-	-
CN(C)S(=O)(=O)c1ccc(N2CCCC2)c(C(=O)NCc2ccc(Cl)cc2)c1	-	-	-	-	-	-
Cc1nc2ncnn2c(N2CCC(C(=O)NC3CCCC3)CC2)c1Cc1ccccc1	-	-	-	66	60	-
COc1cccc(C2C3=C(CCCC3=O)Nc3nc(-c4cc(OC)c(OC)c(OC)c4)nn32)c1 (centres undefined)	-	-	-	62	-	-
CC(=O)Nc1ccccc1NS(=O)(=O)c1ccc(Cl)cc1	-	-	-	90.6	-	36.4
CCOc1cc(C#N)c(NC(=O)Cn2nnc3ccccc32)cc1OCC	-	-	-	-	-	-
Cc1cc(NC(=O)C(C)Oc2ccc(Cl)cc2Cl)n(-c2ccccc2)n1 (centres undefined)	-	-	-	75	63	-
SMILES	CYP2C9 activ	PostGolgi ctrl	CYP2C19 act	CYP2C19 inh	CYP2C9 inh	PostGolgi yeast
CCO/C=N/c1c(C#N)c2c(c(=S)n1C)COC(C)(C)C2	-	-	-	66.3	-	-
O=[N+]([O-])c1cccc(C(=Nc2ccc(Cl)cc2)NO)c1	-	-	-	87.9	71.3	-
Cc1ccc(Sc2cc(C(F)(F)F)nc(N(C)C)n2)cc1	-	-	-	-	-	-
COCCNc1oc(-c2ccc(C)cc2)nc1C#N	-	-	-	86	86	-
Cc1ccc(C)c(N2CCN(CC(=O)Nc3ccc([N+](=O)[O-])cc3C(=O)Nc3ccccc3F)CC2)c1	-	38	-	-	-	-
CNC(=O)c1cc(C)c(-c2ccccc2)s1	-	-	-	-	-	-
